Screening data from PubChem BioAssay.
Sampled rows, rich in hits. Any-hit rate of the full collection: about 9.3%.
FLuc counter: firefly luciferase modulation, counter-screen for miR-21 project; purified FLuc, Km substrates, luminescence inhibition; Potency, µM (series often up to 57.5 µM), most hits filed as inhibitors; 360,000 compounds, 6.9% hits; note: nearly all actives have a fitted effect of over 55% in size
Target sequence (P08659 whole entry, looked up): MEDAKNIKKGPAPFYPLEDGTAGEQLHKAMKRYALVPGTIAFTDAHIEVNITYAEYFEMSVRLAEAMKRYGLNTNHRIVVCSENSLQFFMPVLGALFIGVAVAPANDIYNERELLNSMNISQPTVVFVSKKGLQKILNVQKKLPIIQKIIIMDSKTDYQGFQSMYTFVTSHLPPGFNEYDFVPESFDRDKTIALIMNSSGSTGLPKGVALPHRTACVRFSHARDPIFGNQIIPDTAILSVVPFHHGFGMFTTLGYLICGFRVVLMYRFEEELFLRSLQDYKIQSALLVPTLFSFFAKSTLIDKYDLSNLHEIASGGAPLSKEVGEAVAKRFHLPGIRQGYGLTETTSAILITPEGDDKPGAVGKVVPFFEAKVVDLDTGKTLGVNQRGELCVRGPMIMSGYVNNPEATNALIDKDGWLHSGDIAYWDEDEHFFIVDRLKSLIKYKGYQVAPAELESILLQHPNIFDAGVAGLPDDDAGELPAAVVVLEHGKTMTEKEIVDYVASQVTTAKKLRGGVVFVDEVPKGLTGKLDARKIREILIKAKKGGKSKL
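Biochemical qHTS of compounds, final roughly 60 µM downward over six points, against 10 nM purified firefly luciferase using Km concentrations of substrates (10 uM D-luciferin, 10 uM ATP) in Tris acetate pH 7.5 buffer; luminescence output.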
SMN2 splice enh: enhancers of SMN2 splice variant expression | HEK293 SMN2-luciferase splicing reporter, luminescence, 30-36 h | Potency, µM (doses to about 46.1 µM), hits mostly activators | AID 1458 | 210,000 compounds, 2.8% hits; note: nearly all actives have a fitted effect of over 55% in size
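qHTS luciferase splicing reporter: luminescence rises when SMN2 exon 7 is included in transfected HEK293 cells. Compound exposure lasted 30-36 h at 37C, with 4.5 mM final sodium butyrate as control, followed by a ONE-Glo read.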
NPC1 promoter act: activates the NPC1 promoter; Huh7 NPC1 promoter luciferase reporter, 24 h; Potency, µM (highest dose often 9.22 µM), actives largely listed as activators; 320,000 compounds, 2.4% hits; note: nearly all actives have a fitted effect of over 60% in size
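Stably transfected Huh7 (NPC1 promoter→luciferase), 1500 cells/well in Opti-MEM + 10% FBS, 2 h settle, then compound 24 h at 37 °C. Luminescence after 10 min with Amplite reagent.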
Rab9 prom act: activates the Rab9 promoter. AID 485297. Huh7 Rab9 promoter-luciferase reporter, luminescence, 24 h. 320,000 compounds, 2.8% hits. Potency, µM (titrated, usually from 9.22 µM), hits mostly activators; note: nearly all actives have a fitted effect of over 60% in size
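Cells were plated at 1500 per well in reduced-serum medium with 10% FBS and left 2 h. Compound in DMSO was then added for 24 h at 37 °C. Reporter signal was read by luminescence after 10 min with luciferase detection reagent.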
ELG1 genotox: inducers of genotoxicity in HEK293T ELG1-luciferase cells. 330,000 compounds, 1.3% hits. AID 504466. HEK293T ELG1-luciferase reporter, luminescence, 16 h. Potency, µM (series often up to 46 µM), most hits filed as activators; note: nearly all actives have a fitted effect of over 60% in size
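Genotoxic stress is detected as increased luminescence from luciferase-tagged ELG1 in HEK293T cells, measured with ONE-Glo after a 16 hr treatment at 37 °C.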
ELG1 repair inh: inhibitors of ELG1-dependent DNA repair in HEK293T cells | HEK293T ELG1-luciferase reporter, luminescence, 16 h; DNA damage induced by 5-fluorouridine | Potency, µM (series often up to 46.1 µM), actives largely listed as inhibitors | 330,000 compounds, 2.3% hits | AID 504467; note: nearly all actives have a fitted effect of over 55% in size
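5-Fluorouridine DNA damage + compound/DMSO, 2,000 cells/well, 16 h, 37 °C/5% CO2. ONE-Glo, 30 min RT, luminescence. Readout = decrease in reporter signal.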
Hits are given with their value; i = inactive; ? = inconclusive; nt = no result given; [ ] = another dose, or the depositor's remark. Calls come from the whole dose curve; as a rule, active = well fitted curve in the direction sought with a large enough effect; inconclusive = small, poorly fitted or top-dose-only effect, or another doubt; inactive = no such curve, though single readings can be large; an effect the other way counts as inactive or inconclusive.

SMILES	FLuc counter	SMN2 splice enh	NPC1 promoter act	Rab9 prom act	ELG1 genotox	ELG1 repair inh
CCN(C(=O)c1cc2cccc(OC)c2oc1=O)c1ccccc1	i	10µM	i	i	i	i
Cn1c(/C(C#N)=C(\O)c2ccc(Br)s2)nc2ccccc21	i	nt	i	i	i[9.26 µM]	?
O=C(Nc1ccc(Br)c(Cl)c1)c1ccco1	21.3µM	?	?	3.55µM	20.6µM	?
CC(=O)Oc1ccc2nc(/C=C/c3ccc(C=O)cc3)oc(=O)c2c1	?	nt	i	i	i	i
Cc1ccnc(NC(=O)c2ccc3c(c2)NC(=O)C(C)S3)c1 (stereo not given)	1.9µM	nt	0.71µM	0.63µM	?	?
O=C(NNC(=O)c1ccc(Br)o1)c1ccc(NC(=O)c2ccccc2)cc1	i	i	i	i	i	i
CCCOC(=O)c1ccc(NC(=O)/C=C/c2cccs2)cc1	24µM	i	i	i	i	?
O=C(CSCc1cnn(-c2ccccc2)c1-n1cccc1)N1CCN(Cc2ccccc2)CC1	i	i	i	i	i	?
Cc1ccc(-c2nc(C)sc2CC(=O)OCC(=O)Nc2cccc([N+](=O)[O-])c2)cc1	i	i	i	i	i	i
O=C(Nc1cccc(OCC(=O)N2CCOCC2)c1)c1cccc(Cl)c1	i	nt	i	i	i	i
COc1ccc(OC)c(Nc2nc(NCCCN(C)C)nc(N)c2[N+](=O)[O-])c1	i	nt	i	i	i	i
CCc1cccc2sc(N3CCN(C(=O)c4cc5ccccc5cc4OC)CC3)nc12	i	nt	nt	nt	nt	nt
Cc1ccc([N+](=O)[O-])cc1NC(=O)Nc1cccc(F)c1	i	nt	i	i	i	16µM
O=C1CNC(=O)/C(=C\c2ccc(F)cc2)N1	i	nt	i	i	i	i
CCn1c(=O)c(C(=O)NNC(=O)c2ccccc2F)c(O)c2ccccc21	i	nt	i	i	i	i
Cc1cc(C(=O)Cn2cc(C(F)(F)F)ccc2=O)c(C)n1-c1ccccc1	?	i	i	i	i	i
CCOc1ccc(NC(=O)c2ccccc2SC)cc1	17µM	nt	?	?	?	?
CC1CC1C(=O)Nc1nc2ccc(S(C)(=O)=O)cc2s1 (stereo not given)	i	nt	i	i	i	i
CN(C)c1ccc(/C=N/NC(=O)c2ccn(C)n2)cc1	3.8µM	nt	2.5µM	4.5µM	?	?
CCOC(=O)N1CCN(S(=O)(=O)c2c(C)cc(C)cc2C)CC1	i	i	i	i	i	i
Cc1ccc(NC(=O)CSc2nnc(-c3cccnc3)o2)c(C)c1	i	nt	i	i	?	?
COC(=O)C(NC(C)=O)(Nc1cccc(C)n1)C(F)(F)F (stereo not given)	i	nt	i	i	i	i
O=C(CNC(=O)c1ccccn1)N=Nc1c(O)[nH]c2ccccc12	15.1µM	nt	i	i	i	?
CCN(Cc1cnn(C)c1)C(=O)c1cc(COc2cc(C)c(Cl)c(C)c2)on1	?	nt	i	i	i	i
N#CCCCC#Cc1ccc2c(c1)COc1c3ccccc3nn1-2	0.19µM	nt	0.708µM	0.1µM	?	?
SMILES	FLuc counter	SMN2 splice enh	NPC1 promoter act	Rab9 prom act	ELG1 genotox	ELG1 repair inh
Cc1ccc(-c2nc(C#N)c(NCC3CCCO3)o2)cc1 (stereo not given)	21µM	13µM	?	?	?	?
COc1cccc2[nH]c3c(N4CC(C)CC(C)C4)ncnc3c12 (stereo not given)	i	i	i	i	i	14.6µM
COc1cc(C(=O)Nc2ccc([N+](=O)[O-])cn2)cc(OC)c1OC	i	i	i	i	i	i
Cc1ccc(Nc2nc(-c3cccnc3)cs2)cc1C	0.85µM	nt	?	?	2.3µM	?
COc1ccc(C2=NNC(=Nc3cc(S(=O)(=O)N(C)C)ccc3C)SC2)c(OC)c1	i	nt	i	i	i	15µM
CC(=O)c1c(C)[nH]c(C(=O)Nc2ccc(C)c(C)c2)c1C	11µM	nt	?	1.4µM	10µM	?
COc1ccc2cc(C(C)=O)c(=O)oc2c1	i	i	i	i	i	i
COc1ccc(C(=O)NCC23C=CC(O2)C2C(=O)N(Cc4ccccc4)C(=O)C23)cc1 (stereo not given)	i	i	i	i	i	16µM
O=C(COC(=O)c1cccc(S(=O)(=O)N2CCCCCC2)c1)Nc1ccccc1C(F)(F)F	i	nt	i	i	i	i
COc1ccc(C(=O)O/N=C(\N)Cc2ccc(Cl)c(Cl)c2)cc1OC	i	i	i	i	i	18µM
CCc1cccc(CC)c1NC(=O)COC(=O)c1ccc2c(c1)S(=O)(=O)c1ccccc1C2=O	i	i	i	i	i	i
O=C(OCC(=O)N1CCc2ccccc21)c1cccnc1	?	nt	i	i	i	i
c1ccc(Oc2ncnc3sccc23)cc1	i	i	i	i	i	i
O=C(Nc1cccc(C(F)(F)F)c1)c1cc(-c2ccc(Cl)cc2)on1	i	i	nt	nt	nt	nt
N#Cc1cc([N+](=O)[O-])ccc1NC(=O)COC(=O)C12CC3CC(CC(C3)C1)C2	i	nt	i	i	i	10µM
O=C(Nc1ccc(F)cc1)c1cccc(N2C(=O)C3C4C=CC(C5CC45)C3C2=O)c1 (stereo not given)	i	nt	i	i	i	16.4µM
O=C(Nc1cc([N+](=O)[O-])ccc1O)c1cccc([N+](=O)[O-])c1	?	nt	?	?	i	i
Cc1ccc2nc(-c3ccc(NC(=O)CN4C(=O)NC(C)(c5ccc(OC(F)F)cc5)C4=O)cc3)sc2c1 (stereo not given)	5.36µM	nt	2.51µM	1.41µM	20.6µM	?
Cc1cccn2c(=O)cc(COc3ccc(NC(=O)C(C)Oc4ccccc4)cc3)nc12 (stereo not given)	i	nt	nt	nt	nt	nt
Cn1c(N)c(C(=O)c2ccc(Oc3ccccc3)cc2)c(=O)n(C)c1=O	i	i	i	i	i	?
COc1cc(NC(=O)c2ccc3c(c2)C(=O)N(CCC(C)C)C3=O)c(C(=O)O)cc1OC	?	nt	i	i	i	i
COc1ccc(C2=NNC(c3cc(Cl)cc4c3OCOC4)C2)c(O)c1 (stereo not given)	13µM	i	i	i	i	?
O=C(NCc1ccccc1CN1CCCC1)c1cccc(N2CCCC2=O)c1	i	nt	i	i	i	?
O=c1c2c([N+](=O)[O-])cc([N+](=O)[O-])cc2sn1Cc1ccccc1	9.5µM	nt	i	i	i	i
COc1ccc(Cc2nc(-c3ccccn3)no2)cc1	?	?	3.5µM	?	i	?
CCCCN1CN=C(Nc2nc3ccccc3o2)NC1	?	i	?	3.5µM	?	?
Cc1ccc(C(=O)Oc2ccc(-c3nccc(-c4ccccn4)n3)cc2)cc1	i	?	?	i	10µM	?
CCn1c(C)nc2cc(C(=O)NNC(=O)Nc3ccc(Cl)cc3)ccc21	i	i	?	1.4µM	i	?
